# Assay results published in PubChem BioAssay (NCATS).
# Values joined by “and” are separate entries in the source; they are usually repeats but may differ in a detail not shown here. Identical values can stand only once. Unmarked numbers belong to inactive results. Results filed as inconclusive are left out. Where a call stands in place of a potency, no number is given. Active and inactive are the calls of the source. Unless noted, the call rests on the fitted dose curve; in most records, active means well fitted curve in the direction sought with a large enough effect; inconclusive means small, poorly fitted or top-dose-only effect, or another doubt; inactive means no such curve, though single readings can be large; an effect the other way counts as inactive or inconclusive.
# Experiments:
# [1] = target: Beta-2 adrenergic receptor (Homo sapiens) (UniProt P07550); test: qHTS validation assay of beta-arrestin-biased ligands of beta2-adrenergic receptor (AID 485366)
# Summary of the method: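 Agonism was measured as beta-arrestin recruitment to recombinant beta2-AR, releasing tTA to drive luciferase. Cells were exposed for 18 hr at 37 degrees C to a series up to 46 microM. %Activity from corrected luminescence gave concentration-response curves.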
# [2] = target: ATP-dependent 6-phosphofructokinase (Trypanosoma brucei brucei) (UniProt O15648); test: qHTS Validation Assay to Find Inhibitors of T. brucei phosphofructokinase (AID 485368); further: potency means the concentration at half of the fitted maximal effect
# Summary of the method: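 ADP-Glo luminescence, two-step: residual ATP depleted, then ADP converted to ATP for luciferase. Enzyme 1.25 nM, F6P 0.5 mM, ATP 0.1 mM, pH 8.0 TEA buffer, 45 min RT. Curves fitted and classed by quality and efficacy.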
# [3] = Quantitative high throughput screen for delayed death inhibitors of the malarial parasite plastid, 96 hour incubation (AID 488745); further: series mostly up to about 29 µM; nearly all actives have a fitted effect of over 70% in size
# Summary of the method: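 Two-generation (96 h) exposure of luciferase-reporter P. falciparum in erythrocytes, 2% hematocrit, 0.1% parasitemia final, 37 C, 5% CO2, RPMI 1640 with 0.5% Albumax. Growth inhibition scored by reduced luminescence.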
# [4] = Quantitative high throughput screen for delayed death inhibitors of the malarial parasite plastid, 48 hour incubation (AID 488752); further: nearly all actives have a fitted effect of over 65% in size
# Summary of the method: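 Cultures: infected erythrocytes at final 2% hematocrit and 0.1% parasitemia in Albumax-supplemented RPMI. Parasites express integrated firefly luciferase. Incubation with compound lasts 48 h before luminescent detection of remaining reporter activity.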
# [5] = target: Thioredoxin reductase 1, cytoplasmic (Rattus norvegicus) (UniProt O89049); test: qHTS Assay for Substrates of Mammalian Selenoprotein Thioredoxin Reductase 1 (TrxR1) (AID 488772);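 further: series mostly up to about 57 µM; a drop in NADPH fluorescence below the no-compound background marks a TrxR1 substrate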
# Chain of Thioredoxin reductase 1, cytoplasmic (Rattus norvegicus) (O89049 whole entry, looked up): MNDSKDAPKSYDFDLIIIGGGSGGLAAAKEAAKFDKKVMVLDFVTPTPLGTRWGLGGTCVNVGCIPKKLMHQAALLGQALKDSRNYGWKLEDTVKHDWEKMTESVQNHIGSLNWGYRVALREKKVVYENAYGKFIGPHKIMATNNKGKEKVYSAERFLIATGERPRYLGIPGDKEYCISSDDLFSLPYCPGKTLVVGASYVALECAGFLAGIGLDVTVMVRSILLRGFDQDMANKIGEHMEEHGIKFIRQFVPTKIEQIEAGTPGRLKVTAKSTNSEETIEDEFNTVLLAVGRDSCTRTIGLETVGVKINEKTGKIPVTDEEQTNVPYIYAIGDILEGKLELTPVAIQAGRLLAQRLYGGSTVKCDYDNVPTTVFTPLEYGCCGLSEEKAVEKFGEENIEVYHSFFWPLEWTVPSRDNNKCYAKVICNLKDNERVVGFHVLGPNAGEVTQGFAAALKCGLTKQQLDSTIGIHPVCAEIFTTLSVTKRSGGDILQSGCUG
# Summary of the method: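 In this dual-purpose format, potential substrates are identified from the first fluorescence read after selenite addition, not from the 8-minute delta. Rat enzyme is preincubated with NADPH and then with compound at ~22 deg C.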
# [6] = target: Flap endonuclease 1 (Homo sapiens) (UniProt P39748); test: qHTS Validation Assay for the Inhibitors of Human Flap endonuclease 1 (FEN1) (AID 488816); further: potency means the concentration at half of the fitted maximal effect
# Summary of the method: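 qHTS format: compounds and 10 nM FEN1 incubated 15 min at room temperature before adding 50 nM substrate. Cleavage followed by reads at 0 and 15 min; normalized data fitted to a four-parameter Hill curve.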
# [7] = target: M-phase phosphoprotein 8 (Homo sapiens) (UniProt Q99549); test: qHTS Validation Assay for Inhibitors for MPP8 Chromodomain Interactions with Methylated Histone Tails (AID 488949); further: nearly all actives have a fitted effect of over 55% in size; further: potency means the concentration at half of the fitted maximal effect
# Chain of M-phase phosphoprotein 8 (Homo sapiens) (Q99549 whole entry, looked up): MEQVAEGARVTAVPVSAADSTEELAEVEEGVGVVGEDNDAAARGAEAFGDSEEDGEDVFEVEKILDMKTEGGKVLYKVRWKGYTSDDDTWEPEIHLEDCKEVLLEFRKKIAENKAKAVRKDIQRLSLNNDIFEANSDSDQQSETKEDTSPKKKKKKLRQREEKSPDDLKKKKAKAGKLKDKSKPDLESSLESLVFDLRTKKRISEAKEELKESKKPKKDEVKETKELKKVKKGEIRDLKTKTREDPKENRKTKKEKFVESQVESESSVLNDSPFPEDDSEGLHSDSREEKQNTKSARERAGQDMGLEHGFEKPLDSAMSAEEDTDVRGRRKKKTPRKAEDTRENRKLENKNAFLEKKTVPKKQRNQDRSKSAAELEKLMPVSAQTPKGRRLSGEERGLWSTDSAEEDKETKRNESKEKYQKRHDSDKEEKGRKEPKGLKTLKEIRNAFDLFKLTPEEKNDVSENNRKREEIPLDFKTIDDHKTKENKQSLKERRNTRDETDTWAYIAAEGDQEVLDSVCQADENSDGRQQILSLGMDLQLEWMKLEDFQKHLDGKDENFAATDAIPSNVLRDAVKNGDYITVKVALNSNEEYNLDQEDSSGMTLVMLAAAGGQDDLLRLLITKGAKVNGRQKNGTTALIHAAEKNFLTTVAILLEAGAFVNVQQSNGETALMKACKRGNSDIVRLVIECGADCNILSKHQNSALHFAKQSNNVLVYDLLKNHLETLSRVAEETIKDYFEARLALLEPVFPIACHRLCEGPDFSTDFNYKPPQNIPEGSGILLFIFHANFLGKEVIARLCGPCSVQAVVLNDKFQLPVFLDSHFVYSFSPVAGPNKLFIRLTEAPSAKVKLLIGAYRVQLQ
# Summary of the method: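 MPP8 (50 nM) was pre-bound to 50 nM biotinylated H3(1-18)K9me3 peptide in PBS pH 7.4 with 0.01% Tween-20. Compounds were then added for 30 min at room temperature, and complex disruption was read by AlphaScreen with streptavidin donor and nickel-chelate acceptor beads.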
# [8] = target: Chromobox protein homolog 1 (Homo sapiens) (UniProt P83916); test: qHTS Validation Assay for Inhibitors of HP1-beta Chromodomain Interactions with Methylated Histone Tails (AID 488953); further: nearly all actives have a fitted effect of over 50% in size; further: potency means the concentration at half of the fitted maximal effect
# Chain of Chromobox protein homolog 1 (Homo sapiens) (P83916 whole entry, looked up): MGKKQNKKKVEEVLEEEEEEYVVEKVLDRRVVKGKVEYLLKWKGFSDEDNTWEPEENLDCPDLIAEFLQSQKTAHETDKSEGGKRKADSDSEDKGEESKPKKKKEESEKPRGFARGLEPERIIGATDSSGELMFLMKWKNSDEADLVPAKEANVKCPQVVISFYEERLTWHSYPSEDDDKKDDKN
# Summary of the method: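 Compounds pinned into a preassembled complex of HP1-beta and trimethyl-K9 histone H3(1-18) biotin peptide (50 nM each; PBS pH 7.4, 0.01% Tween-20). After 30 min, bead-based AlphaScreen detection followed.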
# [9] = target: Methanococcus maripaludis chaperonin (MmCpn) (UniProt Q6LX38); test: High-Throughput Screening for Modulators of Cytosolic Chaperonin Activity: MmCpn Primary Screen (AID 488978);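 further: 50 nM MmCpn enzyme hydrolysing 30 µM ATP at 37 °C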
# Summary of the method: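 MmCpn at 50 nM final was preincubated 5 min at RT with compound. ATP was then added at 30 uM final for 10 min at 37 C. ADP formed was detected by Transcreener HTRF (665/590 nm).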
# [10] = target: Transient receptor potential cation channel subfamily V member 1 (Homo sapiens) (UniProt Q8NER1); test: HTS Assay for Compounds that Act as Enhancers of the Vanilloid Receptor 1 (AID 488979)
# Chain of Transient receptor potential cation channel subfamily V member 1 (Homo sapiens) (Q8NER1 whole entry, looked up): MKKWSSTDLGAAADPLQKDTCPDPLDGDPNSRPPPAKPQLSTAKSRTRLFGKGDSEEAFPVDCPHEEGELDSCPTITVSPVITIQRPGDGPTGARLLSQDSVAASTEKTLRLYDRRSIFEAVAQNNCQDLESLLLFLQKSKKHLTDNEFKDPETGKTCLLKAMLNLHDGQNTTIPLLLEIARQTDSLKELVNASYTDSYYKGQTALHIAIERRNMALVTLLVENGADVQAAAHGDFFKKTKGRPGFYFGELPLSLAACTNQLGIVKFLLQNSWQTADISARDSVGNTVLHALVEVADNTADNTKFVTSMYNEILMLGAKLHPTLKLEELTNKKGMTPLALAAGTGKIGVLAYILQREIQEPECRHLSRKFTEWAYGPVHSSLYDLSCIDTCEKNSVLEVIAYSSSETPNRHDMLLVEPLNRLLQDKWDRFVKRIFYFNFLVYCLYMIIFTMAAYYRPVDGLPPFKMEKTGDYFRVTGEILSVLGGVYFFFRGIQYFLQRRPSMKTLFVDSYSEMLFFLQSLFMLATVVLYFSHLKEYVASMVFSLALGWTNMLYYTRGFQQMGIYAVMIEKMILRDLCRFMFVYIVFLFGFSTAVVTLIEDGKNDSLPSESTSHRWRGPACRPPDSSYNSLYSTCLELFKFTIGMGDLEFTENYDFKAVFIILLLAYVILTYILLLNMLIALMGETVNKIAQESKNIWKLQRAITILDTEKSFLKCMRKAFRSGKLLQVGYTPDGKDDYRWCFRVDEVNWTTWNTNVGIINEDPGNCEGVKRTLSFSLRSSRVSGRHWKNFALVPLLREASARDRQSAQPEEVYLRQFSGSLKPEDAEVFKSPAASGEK
# Summary of the method: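 Calcium influx kinetics via Fluo-8 (480/520 nm) in TRPV1-expressing cells, 2000/well cultured overnight at 35.5C. Compound-alone read 3 min (agonist phase), followed by EC20 capsaicin challenge for 2 min (enhancer phase).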
# [11] = target: Thyrotropin receptor (Homo sapiens) (UniProt P16473); test: qHTS Assay for Antagonists of the Thyroid Stimulating Hormone Receptor (AID 488980); further: series mostly up to about 58 µM
# Chain of Thyrotropin receptor (Homo sapiens) (P16473 whole entry, looked up): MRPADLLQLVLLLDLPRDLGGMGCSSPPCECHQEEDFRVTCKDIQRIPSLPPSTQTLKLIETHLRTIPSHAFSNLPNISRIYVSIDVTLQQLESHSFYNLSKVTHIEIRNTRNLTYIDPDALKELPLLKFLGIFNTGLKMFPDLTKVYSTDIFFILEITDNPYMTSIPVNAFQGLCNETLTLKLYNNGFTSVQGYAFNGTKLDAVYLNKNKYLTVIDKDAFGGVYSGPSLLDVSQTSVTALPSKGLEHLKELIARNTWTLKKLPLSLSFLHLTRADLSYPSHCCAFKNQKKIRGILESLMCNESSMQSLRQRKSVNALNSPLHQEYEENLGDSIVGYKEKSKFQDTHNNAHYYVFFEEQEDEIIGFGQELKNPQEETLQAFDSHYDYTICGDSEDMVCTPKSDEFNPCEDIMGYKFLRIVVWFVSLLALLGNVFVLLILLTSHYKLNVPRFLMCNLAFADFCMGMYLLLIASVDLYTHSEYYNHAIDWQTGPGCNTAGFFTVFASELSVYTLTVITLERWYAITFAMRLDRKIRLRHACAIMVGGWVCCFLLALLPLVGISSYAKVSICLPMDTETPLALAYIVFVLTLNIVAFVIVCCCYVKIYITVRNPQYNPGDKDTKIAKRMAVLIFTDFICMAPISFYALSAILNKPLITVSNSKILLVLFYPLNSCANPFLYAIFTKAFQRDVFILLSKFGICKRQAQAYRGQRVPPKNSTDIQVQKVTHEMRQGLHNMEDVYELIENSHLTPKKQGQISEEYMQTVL
# Summary of the method: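 TSHR-transfected HEK293 cells (2000/well) in HEPES-buffered HBSS with 70 uM RO 20-1724 were stimulated with 4 nM TSH (EC80, final) in the presence of compound. cAMP was measured by HTRF competition after lysis and 30 min at RT.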
# [12] = target: D(1A) dopamine receptor (Homo sapiens) (UniProt P21728); test: HTS Assay for Allosteric Agonists of the Human D1 Dopamine Receptor: Primary Screen for Agonists (AID 488981); further: potency means the concentration at half of the fitted maximal effect
# Summary of the method: (§1)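 Calcium flux in an inducible, force-coupled HEK293 Trex D1 line (overnight at 30 C): agonist mode is the 180 s kinetic read after compound; potentiator mode is the following 180 s read after dopamine at EC20.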
# [13] = target: D(1A) dopamine receptor (Homo sapiens) (UniProt P21728); test: HTS Assay for Allosteric Agonists of the Human D1 Dopamine Receptor: Primary Screen for Potentiators (AID 488982); further: potency means the concentration at half of the fitted maximal effect
# Summary of the method: as §1
# [14] = target: D(1A) dopamine receptor (Homo sapiens) (UniProt P21728); test: HTS Assay for Allosteric Agonists of the Human D1 Dopamine Receptor: Primary Screen for Antagonists (AID 488983);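 further: calcium flux response to an EC80 dopamine challenge measured with no-wash dye; nearly all actives have a fitted effect of over 65% in size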; further: potency means the concentration at half of the fitted maximal effect
# Summary of the method: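 In this primary screen, compounds are applied to calcium-dye-loaded HEK293 T-REx cells with force-coupled D1 expression induced overnight at 30 C. An EC80 of dopamine follows the 180 s compound phase, and calcium is monitored for a further 180 s.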
# [15] = Validation screen for small molecules that induce genotoxicity in human embryonic kidney (HEK293T) cells expressing luciferase-tagged ELG1 (AID 493106)
# Summary of the method: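 In this validation screen, increased ELG1-luciferase signal flags compounds causing genetic stress. HEK293T reporter cells are treated 16 hr (37 °C, 5% CO2), developed with ONE-Glo for 30 min at room temperature, and imaged on a CCD-based reader.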
# [16] = target: ATPase family AAA domain-containing protein 5 (Homo sapiens) (UniProt Q96QE3); test: Validation screen for small molecules that inhibit ELG1-dependent DNA repair in human embryonic kidney (HEK293T) cells expressing luciferase-tagged ELG1 (AID 493107); further: nearly all actives have a fitted effect of over 70% in size; further: potency means the concentration at half of the fitted maximal effect
# Chain of ATPase family AAA domain-containing protein 5 (Homo sapiens) (Q96QE3 whole entry, looked up, the tested form may be a part): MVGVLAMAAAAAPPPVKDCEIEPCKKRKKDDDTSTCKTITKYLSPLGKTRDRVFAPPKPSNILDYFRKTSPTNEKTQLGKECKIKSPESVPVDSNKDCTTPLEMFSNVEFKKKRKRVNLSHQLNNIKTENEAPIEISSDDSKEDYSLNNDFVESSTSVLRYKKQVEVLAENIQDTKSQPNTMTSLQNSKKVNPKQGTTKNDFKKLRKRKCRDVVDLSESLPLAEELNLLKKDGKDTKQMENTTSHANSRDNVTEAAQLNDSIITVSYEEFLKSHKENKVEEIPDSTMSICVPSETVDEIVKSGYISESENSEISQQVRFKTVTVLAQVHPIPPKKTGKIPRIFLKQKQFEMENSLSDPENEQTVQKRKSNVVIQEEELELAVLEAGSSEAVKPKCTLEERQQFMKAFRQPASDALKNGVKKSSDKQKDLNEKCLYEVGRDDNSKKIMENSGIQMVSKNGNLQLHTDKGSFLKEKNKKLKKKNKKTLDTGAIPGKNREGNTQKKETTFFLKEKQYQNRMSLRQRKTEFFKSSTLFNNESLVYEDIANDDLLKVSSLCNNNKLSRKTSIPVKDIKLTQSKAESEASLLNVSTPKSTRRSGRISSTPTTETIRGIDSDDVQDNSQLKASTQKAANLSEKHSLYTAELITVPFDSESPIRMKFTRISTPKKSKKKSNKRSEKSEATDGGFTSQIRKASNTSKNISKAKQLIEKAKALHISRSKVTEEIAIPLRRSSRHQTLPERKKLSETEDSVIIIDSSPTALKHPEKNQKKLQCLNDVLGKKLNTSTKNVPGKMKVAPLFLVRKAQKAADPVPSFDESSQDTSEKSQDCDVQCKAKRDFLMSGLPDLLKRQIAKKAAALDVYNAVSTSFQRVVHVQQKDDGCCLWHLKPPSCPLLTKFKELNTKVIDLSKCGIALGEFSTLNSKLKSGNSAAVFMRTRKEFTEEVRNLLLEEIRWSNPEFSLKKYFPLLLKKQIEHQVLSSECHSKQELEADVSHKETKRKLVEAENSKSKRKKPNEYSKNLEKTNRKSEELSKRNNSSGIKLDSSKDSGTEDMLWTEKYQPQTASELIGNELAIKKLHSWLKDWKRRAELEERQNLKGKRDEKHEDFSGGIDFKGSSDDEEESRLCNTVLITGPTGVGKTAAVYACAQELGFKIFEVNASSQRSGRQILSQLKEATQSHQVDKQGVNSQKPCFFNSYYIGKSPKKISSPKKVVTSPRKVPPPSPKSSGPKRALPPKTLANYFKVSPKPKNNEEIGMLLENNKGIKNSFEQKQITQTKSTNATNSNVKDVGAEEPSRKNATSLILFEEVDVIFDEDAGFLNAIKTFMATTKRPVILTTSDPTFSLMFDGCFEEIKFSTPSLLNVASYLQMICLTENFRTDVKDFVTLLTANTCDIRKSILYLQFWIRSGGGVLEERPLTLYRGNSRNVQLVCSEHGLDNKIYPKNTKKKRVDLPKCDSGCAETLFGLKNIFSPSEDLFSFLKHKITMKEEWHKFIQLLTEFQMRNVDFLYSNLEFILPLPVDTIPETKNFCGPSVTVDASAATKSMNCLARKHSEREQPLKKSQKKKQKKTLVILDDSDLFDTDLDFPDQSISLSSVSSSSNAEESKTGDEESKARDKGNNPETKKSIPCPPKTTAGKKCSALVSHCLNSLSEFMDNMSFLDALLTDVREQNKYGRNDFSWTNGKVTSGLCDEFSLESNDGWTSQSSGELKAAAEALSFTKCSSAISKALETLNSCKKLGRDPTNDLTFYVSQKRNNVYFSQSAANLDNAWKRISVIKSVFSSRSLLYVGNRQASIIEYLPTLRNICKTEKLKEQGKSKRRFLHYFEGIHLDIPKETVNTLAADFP
# Summary of the method: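 Compounds reducing 5-fluorouridine-driven ELG1-luciferase signal in HEK293T cells were scored; exposure lasted 16 hr at 37 °C with luminescence detected via ONE-Glo.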
# [17] = target: Thyrotropin-releasing hormone receptor (Homo sapiens) (UniProt P34981); test: qHTS for Small Molecule Agonists and Allosteric Enhancers of Human TRH Receptor: Validation Screen for Agonists (AID 493127;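 active means calcium activation more than 3 SD above the typical response in the agonist read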;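 further: intracellular calcium rise by fluo-8 fluorescence before TRH EC20 addition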); conditions: TRH receptor agonist cell assay; at 2 µM; active compounds read high
# Summary of the method: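 Kinetic fluorescence assay of agonist-induced calcium release: overnight-plated TRHR cells, room-temperature fluo-8 loading, baseline then compound addition with per-second reads.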
# [18] = target: Thioredoxin reductase 1, cytoplasmic (Rattus norvegicus) (UniProt O89049); test: qHTS Assay for Inhibitors of Mammalian Selenoprotein Thioredoxin Reductase 1 (TrxR1) (AID 488773); conditions: Potency: inhibition;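 further: drop in NADPH fluorescence over an 8 min run after selenite addition; series mostly up to about 57 µM; nearly all actives have a fitted effect of over 40% in size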
# Summary of the method: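 Inhibition is scored from the loss of NADPH fluorescence between first and last reads of an 8-min kinetic run. Selenite (400 uM) was the substrate, added after 15 min compound preincubation at room temperature.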
Compound,outcome [1],Potency [2],Potency [3],Potency [4],outcome [5],Potency [6],Potency [7],Potency [8],outcome [9],outcome [10],outcome [11],Potency [12],Potency [13],Potency [14],Potency [15],Potency [16],activation [17],Potency [18]
COc1cc(/C=C(\C#N)C(=O)c2ccc(O)c(O)c2)cc(I)c1O,inactive,6.01 µM (active),inactive,inactive,inactive,0.844 µM (active),8.91 µM (active) and 8.44 µM (active),10 µM (active),inactive,inactive,inactive,14.1 µM (active),3.66 µM (active),inactive,inactive,inactive,53.1% (active),–
O=C(O)/C=C/c1ccc(O)c(O)c1,inactive,inactive,–,inactive,inactive,inactive,inactive,inactive,inactive,inactive,inactive,inactive,inactive,inactive,inactive,inactive,–,inactive
Fc1ccc(CN(C2=NCCN2)c2c(Cl)cccc2Cl)cc1,inactive,inactive,–,–,inactive,inactive,inactive,inactive,inactive,–,inactive,inactive,inactive,inactive,inactive,–,1.31%,inactive
O=C(O)CCC(=O)N1CCCC1C(=O)O (stereo not given),inactive,inactive,inactive,–,inactive,inactive,inactive,inactive,inactive,inactive,inactive,inactive,inactive,inactive,inactive,inactive,-0.312%,inactive
O=C1OC(=O)C2C3CCC(O3)C12 (stereo not given),inactive,inactive,inactive,inactive,–,inactive,inactive,inactive,inactive,inactive,inactive,inactive,inactive,inactive,–,inactive,0.938%,inactive
C=CCNc1ncnc2ccc(Br)cc12,inactive,inactive,–,–,inactive,inactive,inactive,–,inactive,–,–,inactive,inactive,inactive,inactive,–,–,inactive
CC(=O)NCCc1c[nH]c2ccc(O)cc12,inactive,inactive,inactive,–,inactive,inactive,inactive,–,inactive,inactive,inactive,–,inactive,inactive,inactive,–,1.31%,inactive
COc1ccc(C(=O)NCc2cccnc2)cc1C(=O)NCc1cccnc1,inactive,inactive,–,inactive,inactive,inactive,inactive,inactive,inactive,inactive,inactive,inactive,–,inactive,inactive,inactive,0.938%,inactive
CNCCNS(=O)(=O)c1cccc2cnccc12,inactive,inactive,inactive,inactive,–,inactive,inactive,inactive,inactive,inactive,inactive,inactive,inactive,inactive,inactive,9.2 µM (active),1.44%,inactive
O=c1oc(Cl)c(Cl)c2ccccc12,inactive,inactive,inactive,inactive,inactive,inactive,–,–,inactive,inactive,inactive,inactive,inactive,inactive,inactive,–,-4.69%,–
COc1cc(C(O)CO)ccc1O (stereo not given),inactive,inactive,inactive,inactive,inactive,inactive,inactive,inactive,inactive,inactive,inactive,inactive,–,inactive,inactive,inactive,0.688%,–
CCN(c1nc(N)c(C(=O)N=C(N)N)nc1Cl)C(C)C,inactive,inactive,–,inactive,inactive,inactive,inactive,–,inactive,inactive,inactive,–,inactive,–,inactive,–,2.31%,inactive
CCCc1c(OCCCOc2ccc(OCC(=O)O)cc2)ccc(C(C)=O)c1O,inactive,inactive,inactive,inactive,inactive,–,inactive,–,inactive,inactive,inactive,inactive,inactive,–,inactive,inactive,–,inactive
CN1CCC2(CCN3CCc4c(oc5ccccc45)C3C2)N(C)C1=O (stereo not given),inactive,inactive,inactive,inactive,inactive,–,inactive,inactive,inactive,inactive,inactive,–,inactive,10 µM (active),inactive,–,0.25%,inactive
CN1CC(O)C(O)C(O)C1CO (stereo not given),inactive,inactive,–,–,inactive,inactive,inactive,inactive,inactive,–,–,inactive,inactive,inactive,inactive,inactive,–,inactive
CCCn1c(=O)c(C)cn2nc(N)nc12,inactive,inactive,–,–,inactive,inactive,inactive,inactive,inactive,–,–,inactive,inactive,inactive,inactive,inactive,–,inactive
Cn1c(=O)c2c(nc(/C=C/c3cccc(Cl)c3)n2C)n(C)c1=O,inactive,inactive,inactive,inactive,inactive,–,inactive,inactive,inactive,inactive,inactive,inactive,inactive,inactive,inactive,inactive,-2.88%,inactive
Nc1ncnc2c1nc(Br)n2C1OC2COP(=O)(O)O[C@@H]2C1O (stereo not given in full),inactive,inactive,–,–,inactive,inactive,inactive,inactive,inactive,–,–,inactive,inactive,inactive,inactive,–,–,inactive
